Experimental data from PubChem BioAssay (NCI).
Compounds without any hit were thinned out: in the full panel of roughly 83,000, 20% have a hit.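 Plates (96-well) were seeded with cells, treated with compound at one concentration, and incubated for 48 hours before percent growth was determined.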 Values without a mark were called inactive. Activity calls are given as the source filed them. How the source made its calls: active means growth percent below 10; inactive means the rest.

Key:
Assay in all cases: NCI-60 one-dose screen, 48 h (100 = growth as untreated, 0 = no growth, -100 = all killed)
Conditions in all cases: 10 µM unless noted
[1] = tested on: NCI-H23 lung
[2] = tested on: NCI-H226 lung
[3] = tested on: NCI-H322M lung
[4] = tested on: HOP-62 NSCLC
[5] = tested on: NCI-H460 lung
[6] = tested on: HOP-92 NSCLC
[7] = tested on: NCI-H522 lung
[8] = tested on: A549/ATCC NSCLC
[9] = tested on: 786-0 renal
[10] = tested on: COLO 205 colon
[11] = tested on: DU-145 prostate
[12] = tested on: K-562 leukemia
[13] = tested on: MALME-3M melanoma
[14] = tested on: MDA-MB-231 breast
[15] = tested on: RXF 393 renal
[16] = tested on: SF-268 CNS
[17] = tested on: SF-295 CNS
[18] = tested on: SF-539 CNS
[19] = tested on: UACC-257 melanoma
[20] = tested on: M14 melanoma

Row | Compound | growth [1] [%] | growth [2] [%] | growth [3] [%] | growth [4] [%] | growth [5] | growth [6] | growth [7] | growth [8] [%] | growth [9] [%] | growth [10] | growth [11] [%] | growth [12] | growth [13] | growth [14] | growth [15] | growth [16] | growth [17] | growth [18] | growth [19] | growth [20]
1 | C1=CC(c2nn3c(-c4ccccc4)nnc3s2)=Cc2ccccc2O1 | 75.8 | 31.7 | 96.3 | 105 | 87.2% | 55.9% | 83.8% | 89.7 | 91.8 | 90.2% | 84.8 | 43.5% | 74.1% | 78.3% | 22.7% | 77.8% | 97.9% | 71.7% | 67.8% | 65%
2 | O=C(/C=C/c1csc(Br)n1)NO | 38.4 | 82.9 | 33.1 | 35.5 | 25.7% | -2.53% (active) | 7.37% (active) | 23.5 | 52.3 | 11.6% | 25 | 9.85% (active) | 1% (active) | 34.1% | -15.9% (active) | 57.6% | 7.79% (active) | 35.4% | 22.3% | 27.1%
3 | COc1cc(C(=O)c2cc(C(C)=O)c3c(C)cccn23)cc(OC)c1OC | 101 | 89.9 | 98.5 | 99.5 | 102% | 110% | 90.2% | 104 | 91 | 110% | 107 | 94.6% | 89.1% | 76.1% | 81.1% | 106% | 109% | 97.5% | 98.2% | 96.1%
4 | CCCCOc1ccc(S(=O)(=O)N2CCN(c3nc(C)cc(N4CCOCC4)n3)CC2)cc1 | 41.7 | 67.2 | 62.2 | 59 | 1.22% (active) | 18.2% | 88.8% | 27.3 | 33.4 | 5.81% (active) | 16.6 | 44.3% | 107% | 3.79% (active) | 85% | 3.91% (active) | -22.5% (active) | 75.9% | -47.2% (active) | -15.9% (active)
5 | CCCCN1C(=O)/C(=c2\sc3n(c2=O)C2C(NN=3)N(CC)C(=O)N2CC)c2cccc(C)c21 (stereo not given) | 49.7 | 36.6 | 52.7 | 46.8 | 18.8% | 71.1% | 39.4% | 57.1 | 63.3 | 24.6% | 37.6 | 15% | 54.5% | 60% | 11.9% | 56.2% | 29.1% | -7.82% (active) | 89.4% | 27%
6 | CN1CCN(c2ccc(Nc3nc(NCCNS(=O)(=O)c4ccc5ccccc5c4)c4sccc4n3)cc2)CC1 | 84.3 | 98.4 | 83.7 | 97.5 | 74.3% | 47.8% | 87.4% | 84.3 | 56.3 | 13.3% | 84 | 1.59% (active) | 2.39% (active) | 74.3% | 29.4% | 63.3% | 102% | 65% | 65.7% | -82.6% (active)
7 | CS(=O)(=O)c1ccc(/C(=N/N=C(N)N)c2ccc(F)cc2)cc1 | 88.3 | 91 | 119 | 95.7 | 92.7% | 94.4% | 81.2% | 80.8 | 76.9 | 88% | 106 | 25.1% | 97.4% | 105% | 86.1% | 78.9% | 71% | 99.5% | 76.9% | 67.2%
8 | Cc1csc(/N=C(N)/N=C(\N)c2cccs2)n1 | 90.5 | 99.1 | 100 | 103 | 104% | 69.1% | 98.9% | 102 | 112 | 109% | 110 | 95.7% | 102% | 99.5% | 106% | 103% | 113% | 99.1% | 104% | 99.1%
